The list is not random: actives were taken first. Their share in the collection is about 22%.
CYP2C9 act = increases human cytochrome P450 2C9 activity; recombinant CYP2C9, luciferin-H conversion, luminescence; active compounds read high; factor 1 = untreated enzyme, 0 = blocked; activation factor at 5 µM; 96,000 compounds, 1.4% hits; P11712;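 active means activation factor of 2 or more for CYP2C9 at a 5 µM dose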;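 further: 0 = sulfaphenazole-blocked wells and 1 = vehicle-only wells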
CYP2C19 act = increases human CYP2C19 enzyme activity; 96,000 tested, under 10 active; recombinant CYP2C19, luciferin-H EGE luminescence; active compounds read high; 0 = fully inhibited enzyme, 1 = untreated enzyme; activation factor at 5 µM;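 active means activation factor of at least 2 at 5 µM in the primary screen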;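 further: 0 = wells with 2.5 mM tranylcypromine and 1 = vehicle-only wells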
Target sequence (P33261 whole entry, looked up): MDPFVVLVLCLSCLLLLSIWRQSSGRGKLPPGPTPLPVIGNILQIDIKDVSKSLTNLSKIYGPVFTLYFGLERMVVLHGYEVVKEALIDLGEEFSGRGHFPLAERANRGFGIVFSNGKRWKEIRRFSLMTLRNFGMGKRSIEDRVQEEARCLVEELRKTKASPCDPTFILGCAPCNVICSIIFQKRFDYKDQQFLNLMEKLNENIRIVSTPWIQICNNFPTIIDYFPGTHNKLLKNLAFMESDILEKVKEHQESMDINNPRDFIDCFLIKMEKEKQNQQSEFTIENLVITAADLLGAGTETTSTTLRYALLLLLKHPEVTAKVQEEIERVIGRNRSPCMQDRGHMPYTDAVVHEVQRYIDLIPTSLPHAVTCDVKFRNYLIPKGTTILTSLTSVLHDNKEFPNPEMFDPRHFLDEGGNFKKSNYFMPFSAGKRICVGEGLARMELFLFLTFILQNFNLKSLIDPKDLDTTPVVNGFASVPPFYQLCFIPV
Measles CPE = protection of cells from measles virus; Measles virus-infected cells, CPE protection, absorbance; protection (pct of control), % at 4 µM; 140,000 compounds, 1.5% hits; AID 841; in the data active means protection mostly above about 24%, no sharp cut-off; inactive means mostly below about 26%
CYP2C19 inh = inhibitors of human CYP2C19. CYP2C19 Supersomes, luciferin-H EGE luminescence, 30 min. 96,000 compounds, 21% hits. inhibition, % at 5 µM. AID 778. P33261;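 active means CYP2C19 inhibition above a set limit at 5 µM in the primary screen, cut at about 50% in these data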;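 further: plate controls were negative control wells for no effect and 2.5 mM tranylcypromine positive control for full effect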
CYP2C9 inhib = human CYP2C9 inhibition; CYP2C9 Supersomes, luciferin-H conversion, luminescence; AID 777; inhibition, % at 5 µM; 96,000 compounds, 20% hits; P11712;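 active means blocking of liver enzyme CYP2C9 beyond about 50% at 5 µM, limit read from the data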
Starred values were filed as active, the others as inactive; · = no result shown.

SMILES | CYP2C9 act | CYP2C19 act | Measles CPE | CYP2C19 inh | CYP2C9 inhib
O=C(Nc1ccc(Cl)cc1)c1ccncc1 | 0.5 | 0.1 | 19.6 | 89.5* | 49.1
CCOC(=O)Cn1cc(C(=O)OC)c2ccccc21 | 0.6 | 0.5 | 3.9 | 54.0* | 35.2
COc1cc(OC)cc(-c2nnc(SCC(=O)N3CCCc4ccccc43)o2)c1 | 0.8 | 0.1 | 35.4* | 91.6* | 19.8
CCc1ccc(-c2cc(C(=O)NCc3ccccn3)c3ccccc3n2)cc1 | · | · | 12.9 | · | ·
C=CCSc1nnc2c(n1)OC(c1cccnc1)Nc1ccccc1-2 (configuration not stated) | 1 | 1 | 11.3 | -3.0 | 0.2
CCSc1nc(CC)c2c(c1C#N)CCCC2 | · | · | 4.8 | · | ·
O=C(CSc1cn(Cc2ccccc2)c2ccccc12)N1CCOCC1 | 0.8 | 0.1 | 2.5 | 87.8* | 21.2
CCCCNCCOCCOc1ccc(C)cc1Br | · | · | 34.4 | · | ·
COc1ccc(OC)c(CN2CCN(C(=O)c3cccc4ccccc34)CC2)c1 | 1.4 | 0.4 | 26.1 | 55.0* | -36.8
CCC(=O)Nc1cc(C(F)(F)F)ccc1N1CCOCC1 | 0.7 | 0.7 | 2.8 | 31.8 | 30.5
Cc1ccc(NC(=O)/C(C#N)=C/c2cccs2)c(C)c1 | 1.1 | 0.9 | 17.4 | 6.3 | -12.9
O=C(Cn1ccc2ccccc2c1=O)Nc1ccc2c(c1)OCO2 | 0.9 | 0.8 | 5.1 | 18.0 | 10.8
CN(C)S(=O)(=O)c1ccc(C(=O)OCC(=O)c2ccc(OC(F)F)cc2OC(F)F)cc1 | 0.5 | 0.1 | 19.4 | 85.5* | 48.4
O=C(NCCc1ccccc1)c1ccc(CS(=O)(=O)Cc2ccccc2F)o1 | 0.7 | 0.6 | 17.2 | 38.9 | 26.8
C=CCc1ccccc1OCC(O)Cn1ccnc1C (configuration not stated) | 0.8 | 0.4 | 4.6 | 57.2* | 16.6
Cc1ccc(-n2nc3c(c2NC(=O)/C=C\c2ccc4c(c2)OCO4)CSC3)c(C)c1 | · | · | 11.1 | · | ·
C=CCn1c(C)cc(C(=O)COC(=O)[C@@H](NC(=O)c2ccccc2Cl)C(C)C)c1C | · | · | 4.4 | · | ·
Cc1ccc(N(CC(=O)Nc2ccc(F)c(Cl)c2)S(=O)(=O)c2c(C)noc2C)cc1 | 0.9 | 1 | 7.4 | 0.9 | 7.1
OC(c1ccc(Cl)cc1)C(O)c1nc2ccccc2[nH]1 (configuration not stated) | 1 | 0.2 | 11.6 | 77.0* | 1.3
COc1ccc(N/C(C)=C2/C(=O)C(=O)N(CCO)C2c2ccc([N+](=O)[O-])cc2)cc1 (configuration not stated) | 1.1 | 1 | 21.8 | -1.4 | -12.1
Cc1sc(C(=O)NCc2cccnc2)c2nc(C)n(CC(=O)NCc3cccnc3)c(=O)c12 | 0 | 0.4 | 19.2 | 58.9* | 96.8*
Cc1ccc(S(=O)(=O)N2CCN(C(=O)CSc3nnc(-c4ccco4)o3)CC2)cc1 | 0.3 | 0.2 | 0.3 | 76.2* | 73.3*
CCOC(=O)N1CCN(CC(O)c2ccc3c(c2)CCN3)CC1 (configuration not stated) | 1 | 0.9 | 16.5 | 5.3 | 0.6
Cc1ccc(NC(=O)CO/N=C/c2ccc(N(C)C)cc2)cc1 | · | · | 7.7 | · | ·
Brc1ccc(Oc2nnnn2-c2ccccc2)cc1 | 0.2 | 0 | 5.3 | 100.3* | 81.0*
SMILES | CYP2C9 act | CYP2C19 act | Measles CPE | CYP2C19 inh | CYP2C9 inhib
CCCOC(=O)c1ccc(Oc2cn[nH]c2-c2ccc(OC)cc2O)cc1 | 0 | 0 | 15.3 | 96.6* | 99.1*
COc1ccc(Cn2nnnc2C(c2cccs2)N2CCCCCC2)cc1 (configuration not stated) | 0.1 | 0 | 0.7 | 99.6* | 91.8*
COCCOC(=O)C1=C(C)N=C2SCCC(=O)N2C1c1ccc(C(=O)OC)cc1 (configuration not stated) | 0.3 | 0 | 4.0 | 97.9* | 65.7*
COc1ccc(Cn2c(=O)sc3ccccc32)cc1 | 0.3 | 0.5 | 15.1 | 50.5* | 68.4*
COc1ccc(C(O)P(=O)(OC2CCCCC2)c2ccc(N(C)C)cc2)cc1OC (configuration not stated) | 1 | 0.4 | 11.8 | 55.9* | 1.9
COc1ccc(F)c(C2C(C#N)=C(N)Oc3n[nH]c(C(C)(C)C)c32)c1 (configuration not stated) | 0.6 | 0.3 | 3.5 | 69.6* | 42.0
CCc1cccc(CC)c1N(COC)C(=O)Cn1c(CO)nc2ccccc21 | 0.5 | 0.6 | 15.1 | 35.8 | 51.0*
CC(=O)OC(CC(=O)O)C[N+](C)(C)C (configuration not stated) | · | · | 15.9 | · | ·
CC(=O)CCc1c(C)[nH]c2ccc(NC(C)=O)cc2c1=O | 1 | 1 | 7.5 | -2.3 | -0.3
Cc1nn(C(=O)c2ccco2)c(C)c1CN1C(=O)c2ccccc2C1=O | 0 | 0.6 | 3.0 | 41.5 | 95.6*
CC(=O)Oc1c(C)cc(Cl)cc1C(=O)Nc1ccc([N+](=O)[O-])cc1Cl | · | · | 2.2 | · | ·
CCCCCC(=O)Nc1ccc(N2CCN(C(=O)c3ccccc3)CC2)cc1 | 0.5 | 0.6 | 4.0 | 42.6 | 54.1*
Cc1nc2nc(SCC(=O)NCCN3CCOCC3)nn2c(C)c1Cc1ccccc1 | 0.7 | 0.7 | 3.8 | 30.0 | 30.5
COc1cc(S(=O)(=O)NCc2cccnc2)ccc1F | 1.3 | 0.2 | 8.1 | 83.2* | -27.0
Cn1c2c(c(=O)n(C)c1=O)C(NC(=O)C(C)(C)C)(C(F)(F)F)C(=O)N2 (configuration not stated) | 1.2 | 1.1 | 2.0 | -11.6 | -17.3
CCOC(=O)CSc1nnc(-c2c[nH]c3ccccc23)n1CC | 0.9 | 0.2 | 17.3 | 76.5* | 9.3
Cc1cccc(N2CCN(c3nnnn3-c3ccccc3)CC2C)c1 (configuration not stated) | 0.1 | 0 | 6.0 | 100.0* | 88.4*
O=C(CSc1n[nH]c(-c2ccncc2)n1)NCCc1ccccc1 | 0 | 0.1 | 2.4 | 91.9* | 96.8*
Cc1nn(CC(=O)NCc2cccnc2)c(=O)c2ccccc12 | 1 | 0.8 | 5.8 | 16.6 | -4.3
Cc1ccc(Cn2c(-n3nc(C)cc3C)nc3c2c(=O)[nH]c(=O)n3C)cc1 | 0.9 | 0.8 | 8.6 | 15.3 | 10.2
CCOC(=O)C(C)Sc1nc2ccccc2c(=O)n1CC (configuration not stated) | 0.4 | 0.2 | 7.2 | 76.7* | 63.0*
Cc1ccc(SC(C)C(=O)Nc2ccncc2)cc1 (configuration not stated) | 0 | 0 | 9.4 | 99.6* | 96.6*
CCCCSc1nnc(NC(=O)CCc2ccccc2)s1 | 0.4 | 0.8 | 3.2 | 21.0 | 56.4*
CN(CC(=O)N1CCc2ccccc21)S(=O)(=O)c1ccc(Br)s1 | 1.2 | 0.1 | 18.7 | 93.8* | -23.4
Cc1ccc(Sc2c(C)nn(C(=O)c3cccc(S(=O)(=O)N4CCOCC4)c3)c2C)cc1 | 0.2 | 0.5 | 4.9 | 52.8* | 78.5*
O=C(CSc1nnc(-c2ccc(Cl)cc2)n1Cc1ccco1)Nc1ccc2c(c1)OCCO2 | 0.8 | 0.7 | 3.1 | 27.0 | 23.9

Compound activity deposited in PubChem BioAssay by several laboratories.
